Calls of active or inactive are those of the source. Unless noted, no rule for the calls is given here.
What was measured:
[1] = kinase inhibitors against Plasmodium liver-stage infection, cell-based, known kinase inhibitor set, luminescence, hepatoma host viability (AID 624392); settings: Plasmodium liver stage in hepatoma cells, luciferase luminescence, concentration not given here; liver cell % of control: measured here: host liver cell viability; parasite % of control: stronger effect = lower value;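 also: infected cells incubated roughly two days before readout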
[2] = modulators of glucocorticoid suppression of NF-kB, cell-based, luciferase, IL-1B stimulus, dexamethasone (AID 624486); settings: NF-kB luciferase reporter, IL-1B + dexamethasone, luminescence; percent of negative control (+Dex): actives lie on both sides, concentration not given here; z-score: measured here: IL-1B alone, no Dex;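 as to percent of negative control (+Dex): 100% = mean signal of vehicle control wells on the plate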
[3] = kinase inhibitors altering Pseudomonas killing of worms, whole organism (AID 651566);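 also: tested at 14 µM; sign flipped so higher z means a lower ratio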; settings: C. elegans killed by P. aeruginosa, survival ratio
[4] = activators of macrophage pro-inflammatory response, cell-based, murine, luminescence (AID 652131); settings: murine macrophage pro-inflammatory reporter, stronger effect = higher value
[5] = biological target: Cellular tumor antigen p53 (Homo sapiens) (UniProt P04637); assay: kinase inhibitors altering GFP-p53 stability in HPV16-positive cells, imaging, known kinase inhibitor set, EGFP/DsRed ratio (AID 1053116); settings: stronger effect = higher value; EGFP object count: measured here: GFP-p53 positive objects count;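 also: cells exposed to compounds for 24 h at 37 °C before reading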
[6] = IRF3 reporter activation in THP-1 macrophages, cell-based, PMA-stimulated THP-1, luminescence (AID 1053176); settings: PMA-differentiated THP-1, IRF3 reporter luminescence; stronger effect = higher value
[7] = survival rescue of mitochondrial mutant cells in low glucose, primary screen, MELAS cybrids, Rieske KO mouse fibroblasts, CellTiter-Glo (AID 1508586;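 active = mean z-score across replicates of 1.96 or higher in either the MELAS or the Rieske mutant cell line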;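 also: z relative to plate mean and SD of compound and empty wells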)
[8] = MELAS cybrid survival, CellTiter-Glo 48 h, stronger effect = higher value
[9] = Rieske KO mouse fibroblast survival, CellTiter-Glo 72 h

Cellular tumor antigen p53 (Homo sapiens), sequence (P04637 whole entry, looked up): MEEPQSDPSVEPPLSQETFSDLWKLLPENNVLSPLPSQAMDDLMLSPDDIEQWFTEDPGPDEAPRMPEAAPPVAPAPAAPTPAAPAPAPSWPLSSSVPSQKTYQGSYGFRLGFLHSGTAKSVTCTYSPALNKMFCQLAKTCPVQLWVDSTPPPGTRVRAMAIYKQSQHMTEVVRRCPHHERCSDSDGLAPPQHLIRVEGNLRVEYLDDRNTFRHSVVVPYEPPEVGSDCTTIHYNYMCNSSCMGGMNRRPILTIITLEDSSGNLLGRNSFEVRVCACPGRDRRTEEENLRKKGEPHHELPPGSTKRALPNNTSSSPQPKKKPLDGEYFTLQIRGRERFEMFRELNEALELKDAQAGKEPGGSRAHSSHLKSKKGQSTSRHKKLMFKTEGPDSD

Compound	liver cell % of control [1] [%]	parasite % of control [1]	percent of negative control (+Dex) [2]	z-score [2]	z-score [3]	z-score [4]	EGFP object count [5]	EGFP/DsRed ratio [5]	fraction signal [6]	z-score [7, 8]	z-score [7, 9]
CCS(=O)(=O)c1ccc(OC)c(Nc2nccc(N(C)c3ccc4c(C)[nH]nc4c3)n2)c1	95.1	145% (inactive)	92% (inactive)	-0.36	-0.175 (inactive)	2.99 (inactive)	2.5	0.0751 (inactive)	-0.01 (inactive)	1.33 (inactive)	0.00494
CCS(=O)(=O)c1ccc(OC)c(Nc2ncc(-c3cccc(-c4ccccc4F)c3)o2)c1	111	98.4% (inactive)	88% (inactive)	0.785	-0.07 (inactive)	-0.851 (inactive)	3.5	0.511 (inactive)	0.0015 (inactive)	2.02 (active)	-0.444
Cc1nn(C)c2cc(N(C)c3ccnc(Nc4cccc(S(N)(=O)=O)c4)n3)ccc12	71.5	67% (inactive)	82% (inactive)	0.54	0.53 (inactive)	3.14 (inactive)	2	0.0899 (inactive)	-0.0065 (inactive)	-0.638 (inactive)	0.0293
COc1cc2ncnc(Nc3ccc4c(cnn4Cc4ccccc4)c3)c2cc1OC	114	129% (inactive)	71.5% (inactive)	-2.37	-0.95 (inactive)	3.16 (inactive)	4	0.17 (inactive)	0.032 (inactive)	0.162 (inactive)	-0.293
CCS(=O)(=O)c1ccc(OC)c(Nc2ncc(-c3ccccc3Cl)o2)c1	160	36.8% (inactive)	74.5% (inactive)	-0.91	-0.335 (inactive)	-0.503 (inactive)	4.5	0.0626 (inactive)	0.0065 (inactive)	1.39 (inactive)	-0.145
COc1cccc(-n2ncc3c(N/N=C/c4ccncc4)ncnc32)c1	106	21.2% (inactive)	156% (active)	0.175	0.485 (inactive)	0.337 (inactive)	14	0.38 (inactive)	0.0245 (inactive)	-0.213 (inactive)	0.531
CCc1nn2ncccc2c1-c1ccnc(NC2CC2)n1	131	61.2% (inactive)	102% (inactive)	-0.225	0.555 (inactive)	-0.174 (inactive)	3.5	0.117 (inactive)	0.007 (inactive)	-0.448 (inactive)	-0.208
CS(=O)(=O)CCNCc1ccc(-c2ccc3ncnc(Nc4ccc(OCc5ccccc5)c(C(F)(F)F)c4)c3c2)o1	107	128% (inactive)	91.5% (inactive)	-0.11	-1.4 (inactive)	0.401 (inactive)	6	0.123 (inactive)	-0.0055 (inactive)	0.000746 (inactive)	-0.326
COc1cc2c(cc1Nc1nc(Nc3cccc(F)c3C(N)=O)c3cc[nH]c3n1)N(C(=O)CN1CCN(C(C)C)CC1)CC2	73.3	300% (inactive)	95.5% (inactive)	-0.34	0.095 (inactive)	-0.476 (inactive)	4.5	0.201 (inactive)	0.004 (inactive)	-0.91 (inactive)	-0.402
CCn1c(-c2nonc2N)nc2ccc(F)cc21	98	113% (inactive)	82.5% (inactive)	-0.655	-0.725 (inactive)	-0.544 (inactive)	4	0.0296 (inactive)	0.0105 (inactive)	-0.0553 (inactive)	0.0939
O=S1CCN(Cc2ccc(-c3ccc4ncnc(Nc5ccc(OCc6ccccc6)c(Cl)c5)c4c3)o2)CC1	98.4	108% (inactive)	77% (inactive)	-0.87	0.67 (inactive)	1.11 (inactive)	5	0.0559 (inactive)	-0.0035 (inactive)	1.05 (inactive)	-0.081
CCn1c(-c2nonc2N)nc2c(C#CC(C)(C)O)nc(OC[C@H](N)c3ccccc3)cc21	91.7	78.3% (inactive)	106% (inactive)	1.86	0.015 (inactive)	-1.25 (inactive)	7.5	0.207 (inactive)	-0.0025 (inactive)	-0.101 (inactive)	0.135
COc1cccc(-n2ncc3c(N/N=C/c4ccc(F)cc4)ncnc32)c1	104	96.2% (inactive)	93.5% (inactive)	0.76	-1.12 (inactive)	-0.343 (inactive)	9	0.197 (inactive)	-0.0025 (inactive)	1.48 (inactive)	-0.0554
CC1=C(C(=O)Nc2ccc3[nH]ncc3c2)C(c2ccc3ccccc3c2)CC(=O)N1 (stereo unspecified)	109	30% (inactive)	79% (inactive)	-1.06	-0.24 (inactive)	0.091 (inactive)	3	0.432 (inactive)	-0.014 (inactive)	0.693 (inactive)	-0.221
Cc1ccc(Nc2ccnc(Nc3cccc(C(N)=O)c3)n2)cc1O	103	259% (inactive)	106% (inactive)	1.52	-0.32 (inactive)	-1.32 (inactive)	3	0.0254 (inactive)	-0.008 (inactive)	-0.195 (inactive)	0.472
Fc1ccc(-c2c(-c3ccncc3)nc3n2CCS3)cc1	113	89.2% (inactive)	40% (active)	-5.96	-1.12 (inactive)	1.33 (inactive)	1.5	0.0335 (inactive)	-0.0075 (inactive)	-0.499 (inactive)	-0.254
CC1=C(C(=O)Nc2ccc3[nH]ncc3c2)C(c2ccc(F)cc2)NC(=O)N1 (stereo unspecified)	105	158% (inactive)	100% (inactive)	0.22	0.64 (inactive)	-0.296 (inactive)	3.5	0.352 (inactive)	0.0035 (inactive)	0.62 (inactive)	-0.219
Fc1ccc(-c2ncn(C3CCNCC3)c2-c2ccnc(Oc3ccc(Oc4ccccc4)cc3)n2)cc1	58.8	102% (inactive)	99% (inactive)	0.615	-1.07 (inactive)	-0.715 (inactive)	28.5	0.354 (inactive)	-0.002 (inactive)	-0.215 (inactive)	-0.0474
COc1cc(C)c(NC(=O)CN(C)C)cc1Nc1nc(Nc2cccc(F)c2C(N)=O)c2cc[nH]c2n1	63	550% (inactive)	93% (inactive)	-0.195	-0.165 (inactive)	5.12 (inactive)	21	0.493 (inactive)	-0.0105 (inactive)	1.87 (inactive)	-0.0279
Cc1cc(O)cc(C)c1/C=C/c1cncc(C(=O)N(C)C)c1	97.7	96.9% (inactive)	106% (inactive)	0.005	0.18 (inactive)	0.003 (inactive)	4.5	0.177 (inactive)	0.0095 (inactive)	-0.281 (inactive)	-0.0339
O=C(O[C@H]1CN[C@H](C#Cc2cc3ncnc(Nc4ccc5c(cnn5Cc5ccccc5)c4)c3s2)C1)N1CCOCC1	118	137% (inactive)	58% (inactive)	-2.13	1.08 (inactive)	-0.862 (inactive)	3	0.0849 (inactive)	-0.0115 (inactive)	0.875 (inactive)	-0.356
CC(=Nc1ccc(S(N)(=O)=O)cc1)c1c(O)[nH]c2ccccc12	121	234% (inactive)	176% (active)	5.95	-0.905 (inactive)	6.44 (active)	0.5	0.00933 (inactive)	0.0025 (inactive)	-0.469 (inactive)	-0.351
Cc1cccc2c(N=Nc3ccc(S(N)(=O)=O)cc3)c(O)[nH]c12	89.8	131% (inactive)	111% (inactive)	1.54	-0.125 (inactive)	-0.036 (inactive)	3.5	0.095 (inactive)	-0.0075 (inactive)	0.912 (inactive)	-0.47
O=C(O[C@H]1CN[C@H](C#Cc2cc3ncnc(Nc4ccc(OCc5cccc(F)c5)c(Cl)c4)c3s2)C1)N1CCOCC1	89.4	117% (inactive)	74.5% (inactive)	-1.65	0.44 (inactive)	-0.505 (inactive)	4.5	0.0369 (inactive)	-0.0095 (inactive)	-0.421 (inactive)	-0.498
Cc1ccc(-c2cc3c(NC(=O)C4CC4)ncnc3o2)cc1	108	92.7% (inactive)	83.5% (inactive)	-0.295	-0.475 (inactive)	-0.06 (inactive)	4.5	0.0878 (inactive)	-0.004 (inactive)	-0.119 (inactive)	0.346
Nc1nccc(-c2c(-c3ccc(F)cc3)ncn2CCCN2CCOCC2)n1	120	130% (inactive)	116% (inactive)	2.06	-0.635 (inactive)	1.67 (inactive)	3.5	0.019 (inactive)	-0.0025 (inactive)	-0.929 (inactive)	-0.324

From PubChem BioAssay
